Results: the supplement of paper PMC10849652
Of roughly 8,800 targets only a part is listed; those with a hit were picked by preference. About 0.5% of all pairs of compound and target were hits.

Assays:
Assay in all cases: log2 fold change, soluble protein after heating vs DMSO (PISA); higher = thermal stabilisation; K562 lysate, 10 uM; active = over 0.2 and 3.5 SD of the protein, either way, in both replicates (recomputed)
[1] = compound: C#Cc1cccc(Nc2ncnc3cc(OCCOC)c(OCCOC)cc23)c1 [erlotinib]
Outline: (§1)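 The values are log-two fold changes in thermal stability compared with solvent controls and come from duplicates. They were obtained by TMTpro 16plex LC-MS/MS, with channel sums equalised, on the supernatant after 21,000xg for 90 min. That supernatant came from crude K562 extract at 1 mg/mL protein treated with 10 μM compound for 30 min, heated for 3 min across 48°C-58°C, pooled and brought to 0.5% NP-40 at 4°C.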

[2] = compound: C/C(=N\NC(=O)C1=CC(=CC=C1)S(=O)(=O)N2CCOCC2)/C3=C(C=CC(=C3)Cl)O
Outline: as §1

[3] = compound: C1=CC(=CC=C1C2=NC3=C(N2)C=C(C=C3)C(=O)N)OC4=CC=C(C=C4)Cl
Outline: as §1

[4] = compound: C1=CC2=C(C=CC(=C2)/C=C\3/C(=O)NC(=NCC4=CC=CS4)S3)N=C1
Outline: as §1

[5] = compound: C1=CC2=NC=CN=C2C=C1/C=C/3\C(=O)NC(=O)S3
Outline: as §1

[6] = compound: C1=CC=C(C=C1)C2=NC(=C(N2)C3=CC=NC=C3)C4=CC(=C(C=C4)Cl)O
Outline: as §1

[7] = compound: C1=CC=C2C(=C1)C3=NNC4=CC=CC(=C43)C2=O
Outline: as §1

[8] = compound: C1CCN(C1)C(=O)NC2=CC=CC(=C2)NC3=NC=C(C(=N3)NCCC4=CN=CN4)Br
Outline: as §1

[9] = compound: C1CN(CCC1(CC2=CC=C(C=C2)Cl)N)C3=NC=NC4=C3C=CN4
Outline: as §1

[10] = compound: C1COCCN1CCN2C3=CC=CC=C3N=C2NC(=O)C4=CC(=CC=C4)[N+](=O)[O-] [IRAK-1-4 Inhibitor I]
Outline: as §1

[11] = compound: C=CC(=O)N1CCC[C@@H](n2nc(-c3ccc(Oc4ccccc4)cc3)c3c(N)ncnc32)C1 [ibrutinib]
Outline: as §1

[12] = compound: CC(=O)c1cnc2ccc(-c3cc(Cl)c(O)c(Cl)c3)nc2c1N[C@H]1CC[C@H](CN(C)C)CC1
Outline: as §1

[13] = compound: CC(C)(C)Cn1c(N)nc2ccc(-c3[nH]c(C(C)(C)C)nc3-c3ccc(F)cc3)nc21 [ralimetinib]
Outline: as §1

[14] = compound: CC(C)(O)CC(=O)NCCn1ccc2ncnc(Nc3ccc(Oc4cccc(C(F)(F)F)c4)c(Cl)c3)c21
Outline: as §1

[15] = compound: CC(C)C1=C2N=C(C=C(N2N=C1)NCC3=CC=CC=C3)NCCCCCCN
Outline: as §1

[16] = compound: CC1=C(C(CC(=O)N1)C2=CC=C(C=C2)C(F)(F)F)C(=O)NC3=C(C=C4C(=C3)C=NN4)F
Outline: as §1

[17] = compound: CC1=C(C2=C(C=C1)C(=O)C3=CC=CC=C3N2CCCN)C
Outline: as §1

[18] = compound: CC1=C(C=C(C=C1)NC(=O)C2=CC(=CC=C2)C(C)(C)C#N)NC3=CC4=C(C=C3)N=CN(C4=O)C
Outline: as §1

[19] = compound: CC1=C(C=C(C=C1)NC(=O)C2=CC(=CC=C2)N(C)C)NC(=O)C3=CC=C(C=C3)O
Outline: as §1

[20] = compound: CC1=CC=C(C=C1)SC2=C3C=C(SC3=CN=C2)C(=O)N
Outline: as §1

Measured: log2 fold change

BET1 (UniProt O15155)
Sequence of UniProt O15155 (O15155 whole entry, looked up): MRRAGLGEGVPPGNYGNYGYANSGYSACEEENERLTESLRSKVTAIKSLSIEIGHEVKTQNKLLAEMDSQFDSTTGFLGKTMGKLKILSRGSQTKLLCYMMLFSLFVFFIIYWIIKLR
inactive: [1] 0.025 | [2] -0.092 | [3] -0.059 | [4] 0.033 | [5] 0.08 | [6] 0.033 | [7] -0.015 | [8] 0.039 | [9] 0.018 | [10] 0.006 | [11] -0.03 | [12] 0.041 | [13] -0.085 | [14] 0.01 | [15] 0.035 | [16] 0.033 | [17] -0.01 | [18] -0.019 | [19] 0.001 | [20] -0.001

CARD11 (UniProt Q9BXL7)
inactive: [1] -0.03 | [2] -0.051 | [3] 0.016 | [4] 0.061 | [5] -0.168 | [6] -0.048 | [7] -0.022 | [8] -0.042 | [9] 0.013 | [10] -0.01 | [11] -0.097 | [12] -0.023 | [13] -0.02 | [14] 0.003 | [15] -0.075 | [16] -0.041 | [17] 0.025 | [18] 0.01 | [19] 0.051 | [20] -0.143

CARNMT1 (UniProt Q8N4J0)
inactive: [1] 0 | [2] 0.004 | [3] 0.028 | [4] -0.019 | [5] 0.029 | [6] -0.015 | [7] -0.05 | [8] -0.008 | [9] -0.011 | [10] 0.029 | [11] -0.014 | [12] -0.003 | [13] -0.007 | [14] -0.056 | [15] -0.041 | [16] 0.004 | [17] -0.014 | [18] 0.082 | [19] -0.043 | [20] -0.006

CDS2 (UniProt O95674)
Sequence of UniProt O95674 (O95674 whole entry, looked up): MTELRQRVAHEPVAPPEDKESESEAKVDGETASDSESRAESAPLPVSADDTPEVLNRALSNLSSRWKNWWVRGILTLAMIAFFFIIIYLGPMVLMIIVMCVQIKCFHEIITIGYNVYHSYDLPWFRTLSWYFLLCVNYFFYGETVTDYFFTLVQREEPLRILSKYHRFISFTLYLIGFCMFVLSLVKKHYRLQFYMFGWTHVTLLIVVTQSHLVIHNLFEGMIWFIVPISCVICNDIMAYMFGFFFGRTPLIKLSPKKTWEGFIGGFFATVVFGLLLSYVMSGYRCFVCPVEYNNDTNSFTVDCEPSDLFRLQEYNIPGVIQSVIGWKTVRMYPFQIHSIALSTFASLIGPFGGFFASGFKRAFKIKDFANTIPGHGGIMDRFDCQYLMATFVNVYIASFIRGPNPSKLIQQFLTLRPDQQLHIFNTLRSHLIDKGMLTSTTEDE
inactive: [1] -0.023 | [2] 0.004 | [3] -0.087 | [4] -0.008 | [5] -0.011 | [6] 0.079 | [7] -0.027 | [8] -0.056 | [9] 0.01 | [11] 0.008 | [12] -0.013 | [13] -0.061 | [14] -0.07 | [15] -0.03 | [16] -0.025 | [17] 0.004 | [18] 0.05 | [19] 0.04 | [20] -0.015
active: [10] 0.214

CBX5 (UniProt P45973)
Sequence of UniProt P45973 (P45973 whole entry, looked up): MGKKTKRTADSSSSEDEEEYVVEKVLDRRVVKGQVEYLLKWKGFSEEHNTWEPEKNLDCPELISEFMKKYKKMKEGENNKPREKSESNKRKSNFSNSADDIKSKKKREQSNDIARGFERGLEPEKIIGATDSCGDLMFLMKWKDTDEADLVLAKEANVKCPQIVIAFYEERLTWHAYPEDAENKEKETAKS
inactive: [1] -0.012 | [2] 0.009 | [3] 0.013 | [4] -0.001 | [5] 0.011 | [6] 0.011 | [7] 0.026 | [8] -0.007 | [9] 0.02 | [10] 0.007 | [11] -0.047 | [12] -0.007 | [13] -0.024 | [14] -0.087 | [15] -0.02 | [16] -0.088 | [17] -0.02 | [18] 0.028 | [19] 0.007 | [20] -0.033

BUD23 isoform 3 (UniProt O43709)
inactive: [1] 0.074 | [2] -0.046 | [3] 0.009 | [4] -0.008 | [5] -0.097 | [6] -0.02 | [7] -0.01 | [8] -0.026 | [9] -0.033 | [10] -0.017 | [11] -0.017 | [12] -0.007 | [13] 0.089 | [14] -0.002 | [15] -0.064 | [16] -0.004 | [17] 0.119 | [18] -0.056 | [19] -0.023 | [20] -0.001

CCAR2 (UniProt Q8N163)
inactive: [1] -0.004 | [2] -0.006 | [3] -0.003 | [4] -0.01 | [5] 0.01 | [6] 0.005 | [7] 0.001 | [8] 0 | [9] 0.001 | [10] -0.009 | [11] 0.025 | [12] -0.019 | [13] 0.012 | [14] -0.006 | [15] -0.018 | [16] 0 | [17] 0.01 | [18] 0.003 | [19] 0.015 | [20] -0.005

CELF2 isoform 3 (UniProt O95319)
active: [18] -0.413
inactive: [1] -0.111 | [2] -0.041 | [3] -0.041 | [4] -0.004 | [5] -0.024 | [6] 0.007 | [7] -0.012 | [8] -0.053 | [9] 0.041 | [10] -0.029 | [11] -0.016 | [12] 0.062 | [13] -0.019 | [14] -0.015 | [15] 0.001 | [16] 0.025 | [17] 0.01 | [19] 0.018 | [20] 0.014

C15orf41 (UniProt Q9Y2V0)
Sequence of UniProt Q9Y2V0 (Q9Y2V0 whole entry, looked up): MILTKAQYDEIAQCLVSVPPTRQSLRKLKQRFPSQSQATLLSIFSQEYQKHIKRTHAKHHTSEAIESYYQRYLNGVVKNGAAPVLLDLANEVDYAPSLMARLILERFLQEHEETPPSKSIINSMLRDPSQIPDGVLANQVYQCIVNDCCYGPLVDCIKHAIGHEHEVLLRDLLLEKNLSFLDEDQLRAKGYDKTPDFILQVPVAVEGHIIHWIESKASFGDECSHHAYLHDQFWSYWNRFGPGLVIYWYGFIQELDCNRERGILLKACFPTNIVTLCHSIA
inactive: [1] 0.008 | [2] 0.073 | [3] 0.032 | [4] 0.112 | [5] -0.097 | [6] 0.014 | [7] -0.04 | [8] -0.028 | [9] -0.076 | [10] -0.012 | [11] -0.028 | [12] -0.013 | [13] -0.018 | [14] -0.029 | [15] 0.063 | [16] 0.006 | [17] 0.045 | [18] 0.023 | [19] 0.13 | [20] -0.106

ATXN2 (UniProt Q99700)
Sequence of UniProt Q99700 (Q99700 whole entry, looked up): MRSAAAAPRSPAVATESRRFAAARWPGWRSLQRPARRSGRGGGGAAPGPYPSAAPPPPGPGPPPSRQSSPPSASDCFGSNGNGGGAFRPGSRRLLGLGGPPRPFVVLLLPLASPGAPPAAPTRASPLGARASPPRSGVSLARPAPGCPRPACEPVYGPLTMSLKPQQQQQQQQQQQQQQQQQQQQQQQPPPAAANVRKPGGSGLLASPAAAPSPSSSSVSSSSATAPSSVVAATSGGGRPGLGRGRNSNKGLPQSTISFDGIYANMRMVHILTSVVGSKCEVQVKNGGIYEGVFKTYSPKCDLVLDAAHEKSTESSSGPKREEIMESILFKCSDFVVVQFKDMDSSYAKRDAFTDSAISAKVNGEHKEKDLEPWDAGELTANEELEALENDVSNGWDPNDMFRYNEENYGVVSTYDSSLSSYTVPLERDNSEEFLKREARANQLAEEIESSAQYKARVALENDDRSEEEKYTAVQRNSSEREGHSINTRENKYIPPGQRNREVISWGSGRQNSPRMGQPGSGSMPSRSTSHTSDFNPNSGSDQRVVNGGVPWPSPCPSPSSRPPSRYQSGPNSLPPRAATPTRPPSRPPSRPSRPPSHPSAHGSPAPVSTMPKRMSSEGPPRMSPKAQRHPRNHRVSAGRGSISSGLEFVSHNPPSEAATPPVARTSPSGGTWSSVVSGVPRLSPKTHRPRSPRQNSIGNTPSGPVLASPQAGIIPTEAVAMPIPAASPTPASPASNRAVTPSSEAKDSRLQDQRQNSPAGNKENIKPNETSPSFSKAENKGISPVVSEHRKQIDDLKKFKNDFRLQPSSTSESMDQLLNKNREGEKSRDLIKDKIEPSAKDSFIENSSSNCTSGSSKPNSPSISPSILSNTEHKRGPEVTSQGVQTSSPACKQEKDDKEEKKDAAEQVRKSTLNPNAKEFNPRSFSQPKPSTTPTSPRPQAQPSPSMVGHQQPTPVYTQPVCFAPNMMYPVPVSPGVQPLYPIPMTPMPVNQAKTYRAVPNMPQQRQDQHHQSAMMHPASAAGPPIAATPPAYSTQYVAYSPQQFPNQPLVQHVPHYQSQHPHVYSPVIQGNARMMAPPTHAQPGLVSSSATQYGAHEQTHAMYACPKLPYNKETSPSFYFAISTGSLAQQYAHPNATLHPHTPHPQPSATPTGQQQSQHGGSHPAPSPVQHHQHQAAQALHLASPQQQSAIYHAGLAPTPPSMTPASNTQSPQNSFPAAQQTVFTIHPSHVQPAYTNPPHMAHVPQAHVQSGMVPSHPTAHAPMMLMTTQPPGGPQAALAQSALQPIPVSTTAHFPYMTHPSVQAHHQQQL
inactive: [1] 0.007 | [2] -0.015 | [3] 0.063 | [4] -0.006 | [5] -0.041 | [6] -0.005 | [7] -0.022 | [8] 0.026 | [9] 0.014 | [10] 0.016 | [11] -0.007 | [12] -0.011 | [13] -0.002 | [14] 0 | [15] 0.016 | [16] 0.013 | [17] -0.022 | [18] -0.02 | [19] 0.041 | [20] -0.021

C19orf54 (UniProt Q5BKX5)
Sequence of UniProt Q5BKX5 (Q5BKX5 whole entry, looked up): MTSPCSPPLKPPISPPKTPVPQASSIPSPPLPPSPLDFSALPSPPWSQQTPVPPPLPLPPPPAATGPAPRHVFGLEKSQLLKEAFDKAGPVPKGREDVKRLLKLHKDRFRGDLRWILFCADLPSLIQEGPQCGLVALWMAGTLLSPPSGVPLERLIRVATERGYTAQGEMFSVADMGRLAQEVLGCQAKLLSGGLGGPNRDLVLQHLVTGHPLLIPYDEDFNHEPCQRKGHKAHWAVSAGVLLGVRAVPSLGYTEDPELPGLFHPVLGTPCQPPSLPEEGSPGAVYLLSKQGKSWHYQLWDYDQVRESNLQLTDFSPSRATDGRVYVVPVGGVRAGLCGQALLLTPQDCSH
inactive: [1] -0.012 | [2] 0.042 | [3] 0.035 | [4] -0.025 | [5] 0.019 | [6] -0.004 | [7] 0.022 | [8] -0.012 | [9] -0.012 | [10] 0.054 | [11] 0.041 | [12] 0.003 | [13] -0.018 | [14] -0.055 | [15] 0.028 | [16] 0.012 | [17] 0.06 | [18] -0.041 | [19] 0.013 | [20] 0.063

ATG7 (UniProt O95352)
inactive: [1] 0.03 | [2] 0.113 | [3] 0.035 | [4] 0.001 | [5] 0.015 | [6] -0.003 | [7] -0.06 | [8] -0.028 | [9] 0.032 | [10] 0.017 | [11] 0.014 | [12] -0.008 | [13] 0.026 | [14] -0.016 | [15] -0.022 | [16] 0.021 | [17] 0.002 | [18] -0.001 | [19] 0.011 | [20] 0.027

AURKA (UniProt O14965)
Sequence of UniProt O14965 (O14965 whole entry, looked up): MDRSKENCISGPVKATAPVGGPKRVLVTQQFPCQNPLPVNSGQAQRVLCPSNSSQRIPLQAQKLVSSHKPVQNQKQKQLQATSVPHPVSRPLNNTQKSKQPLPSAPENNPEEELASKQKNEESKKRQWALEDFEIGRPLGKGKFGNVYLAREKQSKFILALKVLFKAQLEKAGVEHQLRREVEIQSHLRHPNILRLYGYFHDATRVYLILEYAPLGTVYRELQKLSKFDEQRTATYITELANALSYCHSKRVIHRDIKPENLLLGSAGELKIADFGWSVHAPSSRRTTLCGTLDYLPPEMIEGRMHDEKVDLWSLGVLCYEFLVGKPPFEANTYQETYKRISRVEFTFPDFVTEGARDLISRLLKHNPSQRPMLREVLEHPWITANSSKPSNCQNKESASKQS
inactive: [1] 0.111 | [2] -0.028 | [3] -0.033 | [4] 0.008 | [5] 0 | [6] -0.039 | [7] 0.359 | [8] 0.483 | [9] -0.004 | [10] 0.129 | [11] 0.348 | [12] 0.144 | [13] -0.042 | [14] 0.037 | [15] -0.051 | [16] 0.034 | [17] -0.039 | [18] -0.042 | [19] -0.005 | [20] 0.007

ATG13 isoform 2 (UniProt O75143)
inactive: [1] 0.019 | [2] -0.055 | [3] -0.033 | [4] 0.021 | [5] -0.001 | [6] -0.004 | [7] 0.02 | [8] -0.031 | [9] 0.019 | [10] 0.006 | [11] 0.01 | [12] 0.011 | [13] -0.003 | [14] -0.018 | [15] 0.004 | [16] 0 | [17] -0.006 | [18] 0.048 | [19] -0.024 | [20] 0.016

CDC42BPA isoform 6 (UniProt Q5VT25)
Sequence of UniProt Q5VT25 (Q5VT25 whole entry, looked up): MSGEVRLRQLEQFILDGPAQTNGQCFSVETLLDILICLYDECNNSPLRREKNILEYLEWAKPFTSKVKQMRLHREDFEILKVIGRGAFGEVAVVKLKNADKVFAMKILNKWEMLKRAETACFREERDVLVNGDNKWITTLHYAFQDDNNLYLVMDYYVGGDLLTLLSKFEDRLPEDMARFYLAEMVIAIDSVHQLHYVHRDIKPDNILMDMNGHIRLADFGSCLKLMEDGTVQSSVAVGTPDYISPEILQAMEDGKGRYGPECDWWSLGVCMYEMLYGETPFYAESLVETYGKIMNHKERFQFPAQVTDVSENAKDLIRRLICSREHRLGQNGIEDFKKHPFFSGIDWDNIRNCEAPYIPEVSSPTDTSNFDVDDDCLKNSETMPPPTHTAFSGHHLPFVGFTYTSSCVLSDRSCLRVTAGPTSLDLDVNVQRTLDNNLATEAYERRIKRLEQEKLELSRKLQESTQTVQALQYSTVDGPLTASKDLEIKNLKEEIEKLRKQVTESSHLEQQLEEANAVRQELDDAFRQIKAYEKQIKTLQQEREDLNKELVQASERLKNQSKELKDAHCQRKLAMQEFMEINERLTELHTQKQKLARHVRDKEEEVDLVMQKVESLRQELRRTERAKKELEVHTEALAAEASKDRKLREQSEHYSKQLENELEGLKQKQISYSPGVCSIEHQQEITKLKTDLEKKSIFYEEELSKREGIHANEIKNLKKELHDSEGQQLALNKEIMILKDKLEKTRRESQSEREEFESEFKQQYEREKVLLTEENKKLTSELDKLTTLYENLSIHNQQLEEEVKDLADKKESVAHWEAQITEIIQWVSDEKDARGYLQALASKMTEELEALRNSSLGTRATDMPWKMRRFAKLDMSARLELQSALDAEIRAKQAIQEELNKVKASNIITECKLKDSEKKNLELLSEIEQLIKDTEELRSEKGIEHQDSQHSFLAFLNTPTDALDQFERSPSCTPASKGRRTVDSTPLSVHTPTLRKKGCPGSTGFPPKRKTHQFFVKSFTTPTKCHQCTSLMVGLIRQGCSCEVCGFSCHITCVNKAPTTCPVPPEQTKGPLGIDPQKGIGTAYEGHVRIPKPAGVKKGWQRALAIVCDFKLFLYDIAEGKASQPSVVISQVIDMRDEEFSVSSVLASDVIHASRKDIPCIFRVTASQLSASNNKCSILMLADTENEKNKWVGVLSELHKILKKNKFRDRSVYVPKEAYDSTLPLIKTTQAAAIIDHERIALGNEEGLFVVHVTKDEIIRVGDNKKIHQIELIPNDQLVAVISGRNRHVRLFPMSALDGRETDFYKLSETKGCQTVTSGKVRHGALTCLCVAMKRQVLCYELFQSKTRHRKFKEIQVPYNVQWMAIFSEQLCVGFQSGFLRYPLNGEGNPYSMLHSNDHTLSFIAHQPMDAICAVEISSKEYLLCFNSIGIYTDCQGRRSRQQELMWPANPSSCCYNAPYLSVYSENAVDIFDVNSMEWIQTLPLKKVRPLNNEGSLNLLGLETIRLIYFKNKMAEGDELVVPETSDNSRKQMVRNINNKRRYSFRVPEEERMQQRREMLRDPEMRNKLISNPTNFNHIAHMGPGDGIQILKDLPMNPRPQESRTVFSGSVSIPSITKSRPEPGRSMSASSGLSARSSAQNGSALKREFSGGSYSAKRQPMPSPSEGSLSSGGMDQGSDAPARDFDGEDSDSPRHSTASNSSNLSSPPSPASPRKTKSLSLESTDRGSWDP
inactive: [1] -0.007 | [2] 0.077 | [3] -0.086 | [4] 0.011 | [5] -0.012 | [6] -0.029 | [7] -0.09 | [8] -0.032 | [9] -0.006 | [10] -0.038 | [11] 0.016 | [12] 0.039 | [13] 0.012 | [14] -0.013 | [15] 0.03 | [16] 0.005 | [17] -0.004 | [18] 0.018 | [19] 0.034 | [20] -0.003

CAMK2G isoform 8 (UniProt Q13555)
inactive: [1] 0.009 | [2] -0.193 | [3] 0.027 | [4] -0.094 | [5] 0.018 | [6] -0.027 | [7] 0.116 | [8] 0.026 | [9] 0.044 | [10] 0.036 | [11] 0.036 | [12] 0.173 | [13] -0.022 | [14] 0.009 | [15] -0.001 | [16] -0.019 | [17] 0.073 | [18] -0.03 | [19] 0.05 | [20] -0.027
